In test [1] the target is T1, GST-Dm-Relish (Drosophila melanogaster, UniProt Q94527 99-473).
T1 sequence: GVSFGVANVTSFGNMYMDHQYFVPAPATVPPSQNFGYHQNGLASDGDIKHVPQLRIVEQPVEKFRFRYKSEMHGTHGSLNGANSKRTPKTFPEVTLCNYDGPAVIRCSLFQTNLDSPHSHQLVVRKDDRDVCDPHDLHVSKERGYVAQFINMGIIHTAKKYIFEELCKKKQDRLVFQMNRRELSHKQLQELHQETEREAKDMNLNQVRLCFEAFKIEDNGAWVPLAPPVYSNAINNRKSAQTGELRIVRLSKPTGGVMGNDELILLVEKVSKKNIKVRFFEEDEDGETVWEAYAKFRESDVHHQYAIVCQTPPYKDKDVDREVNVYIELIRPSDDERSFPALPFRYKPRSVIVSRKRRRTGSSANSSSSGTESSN
As to the kind of experiment: protein-binding microarray (PBM); PBM: ~300 nM protein, 6 mM HEPES pH 7.8, 80 mM KCl, 0.5 mM EDTA, 0.5 mM EGTA, 6% glycerol, 35 ng/ul poly-dIdC, 1% milk, 1 h, room temperature; Ap Aiptasia and Nv Nematostella (sea anemones) / Co Capsaspora / Aq Amphimedon (sponge) / Dm Drosophila / Hu human; RHD is the Rel homology domain; high values mean tight binding. The conditions noted are these: dsDNA, one strand shown.

The target of test [2] is T2, GST-Aq-NF-kB (Amphimedon queenslandica, UniProt A9Y5G7 2-389).
T2 sequence: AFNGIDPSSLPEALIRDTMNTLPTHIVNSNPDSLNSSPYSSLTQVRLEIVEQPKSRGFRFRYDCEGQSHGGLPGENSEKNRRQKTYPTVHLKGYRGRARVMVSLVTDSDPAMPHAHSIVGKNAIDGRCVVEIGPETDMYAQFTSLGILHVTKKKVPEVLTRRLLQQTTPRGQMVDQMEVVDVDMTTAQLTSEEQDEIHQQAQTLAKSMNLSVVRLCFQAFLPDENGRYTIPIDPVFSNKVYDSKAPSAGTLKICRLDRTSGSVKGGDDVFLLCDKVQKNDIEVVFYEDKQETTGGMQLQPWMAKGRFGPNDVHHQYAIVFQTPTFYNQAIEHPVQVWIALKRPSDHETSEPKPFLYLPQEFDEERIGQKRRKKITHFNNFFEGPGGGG
Described as above. To be noted: dsDNA, one strand shown.

With “CCGATTAACATCAAAAAATCTCCTGATGTTAATCGGGTCTTGATTCGCTTGACGCTGCTG”, the figures for the binding signal in test [1] and in test [2] were 1.02 z-score and 1.21 z-score, respectively.

Regarding “CCGATTAACATCAAGGAAACTCCTGATGTTAATCGGGTCTTGATTCGCTTGACGCTGCTG”, the results for the binding signal in test [1] and in test [2] were 1.12 z-score and 2.64 z-score, respectively.

Take “CCGATTAACATCAGGAAATACCATGATGTTAATCGGGTCTTGATTCGCTTGACGCTGCTG”: the binding signal stood at 3.07 z-score in test [1] and 3.27 z-score in test [2].

On to “CCGATTAACATCAATGGGTTTCCTGATGTTAATCGGGTCTTGATTCGCTTGACGCTGCTG”, for which the binding signal in test [1] was found to be 2.98 z-score; in test [2], 1.07 z-score.

As for “CCGATTAACATCAATGGAATTCCTGATGTTAATCGGGTCTTGATTCGCTTGACGCTGCTG”, the binding signal in test [1] is 3.2 z-score; in test [2], 1.5 z-score.

For the sequence “CCGATTAACATCAATAAAATTCCTGATGTTAATCGGGTCTTGATTCGCTTGACGCTGCTG”, the binding signal is 1.81 z-score in test [1] and 1.79 z-score in test [2].

Turning to “CCGATTAACATCACCCTTGCAGGTGATGTTAATCGGGTCTTGATTCGCTTGACGCTGCTG”, the binding signal was 1.5 z-score in test [1] and 1.27 z-score in test [2].

On to “CCGATTAACATCAAAAAAAGTACTGATGTTAATCGGGTCTTGATTCGCTTGACGCTGCTG”, for which the binding signal in test [1] was 7.01 z-score; in test [2] it was 1.54 z-score.

As to “CCGATTAACATCACGAAAATTCCTGATGTTAATCGGGTCTTGATTCGCTTGACGCTGCTG”, the binding signal in test [1] turned out to be 1.12 z-score; in test [2], 1.41 z-score.

“CCGATTAACATCAGGAAAATTTATGATGTTAATCGGGTCTTGATTCGCTTGACGCTGCTG”: the binding signal in test [1] is 1.44 z-score; in test [2], 1.26 z-score.

On to “CCGATTAACATCATAAAATTCCATGATGTTAATCGGGTCTTGATTCGCTTGACGCTGCTG”, for which the binding signal in test [1] came out at 1.32 z-score; in test [2] it was 1.26 z-score.

As for “CCGATTAACATCACGGAAAGTACTGATGTTAATCGGGTCTTGATTCGCTTGACGCTGCTG”, the binding signal in test [1] was 4.11 z-score; in test [2] it was 2.92 z-score.

“CCGATTAACATCACCGGAAATCCTGATGTTAATCGGGTCTTGATTCGCTTGACGCTGCTG”: the binding signal in test [1] was 2.06 z-score; in test [2] it was 2.27 z-score.

For “CCGATTAACATCACGGGCATTCCTGATGTTAATCGGGTCTTGATTCGCTTGACGCTGCTG”, the binding signal turned out to be 2.37 z-score in test [1] and 3.21 z-score in test [2].

In the case of “CCGATTAACATCACAGGATTTCCTGATGTTAATCGGGTCTTGATTCGCTTGACGCTGCTG”, the binding signal was found to be 1.81 z-score in test [1] and 1.18 z-score in test [2].

As for “CCGATTAACATCAAGGATTTTCCTGATGTTAATCGGGTCTTGATTCGCTTGACGCTGCTG”, the binding signal in test [1] was 1.44 z-score; in test [2], 3.08 z-score.

In the case of “CCGATTAACATCAGGACATCCCATGATGTTAATCGGGTCTTGATTCGCTTGACGCTGCTG”, the binding signal was 3.93 z-score in test [1] and 2.15 z-score in test [2].

For “CCGATTAACATCACGGGCATCCCTGATGTTAATCGGGTCTTGATTCGCTTGACGCTGCTG”, the binding signal amounted to 5.06 z-score in test [1] and 3.09 z-score in test [2].

Consider “CCGATTAACATCAACAAAATTCCTGATGTTAATCGGGTCTTGATTCGCTTGACGCTGCTG”, for which the binding signal was 1.6 z-score in test [1] and 1.34 z-score in test [2].

Take “CCGATTAACATCACAGGAATTCCTGATGTTAATCGGGTCTTGATTCGCTTGACGCTGCTG”: the binding signal was 3.05 z-score in test [1] and 2.17 z-score in test [2].

As to “CCGATTAACATCAAAAATTCCGGTGATGTTAATCGGGTCTTGATTCGCTTGACGCTGCTG”, the binding signal was determined as 2.45 z-score in test [1] and 2.94 z-score in test [2].

In the case of “CCGATTAACATCAGGTTCTTACCTGATGTTAATCGGGTCTTGATTCGCTTGACGCTGCTG”, the binding signal in test [1] was determined as 1.79 z-score; in test [2], 1.38 z-score.

Take “CCGATTAACATCAAAGGATTTCCTGATGTTAATCGGGTCTTGATTCGCTTGACGCTGCTG”: the binding signal worked out at 1.74 z-score in test [1] and 1.01 z-score in test [2].

Turning to “CCGATTAACATCACGGAAAAACCTGATGTTAATCGGGTCTTGATTCGCTTGACGCTGCTG”, the results for the binding signal in test [1] and in test [2] were 2.16 z-score and 3.55 z-score, respectively.

For “CCGATTAACATCACGGAAACTACTGATGTTAATCGGGTCTTGATTCGCTTGACGCTGCTG”, the values for the binding signal in test [1] and in test [2] were 1.84 z-score and 1.46 z-score, respectively.

“CCGATTAACATCAGGAAAATCCATGATGTTAATCGGGTCTTGATTCGCTTGACGCTGCTG”: the figures for the binding signal in test [1] and in test [2] were 1.26 z-score and 2.69 z-score, respectively.

Turning to “CCGATTAACATCAGGAATTTTACTGATGTTAATCGGGTCTTGATTCGCTTGACGCTGCTG”, the binding signal is 1.49 z-score in test [1] and 1.14 z-score in test [2].

On to “CCGATTAACATCACGGAAAGTCCTGATGTTAATCGGGTCTTGATTCGCTTGACGCTGCTG”, for which the binding signal in test [1] came out at 3.12 z-score; in test [2], 5.28 z-score.

With “CCGATTAACATCAGGGCTTTCCATGATGTTAATCGGGTCTTGATTCGCTTGACGCTGCTG”, the values for the binding signal in test [1] and in test [2] were 3.94 z-score and 3.39 z-score, respectively.

As for “CCGATTAACATCACGGAAAATCCTGATGTTAATCGGGTCTTGATTCGCTTGACGCTGCTG”, the binding signal came out at 1.04 z-score in test [1] and 3.9 z-score in test [2].

Consider “CCGATTAACATCACGGAAACCACTGATGTTAATCGGGTCTTGATTCGCTTGACGCTGCTG”, for which the figures for the binding signal in test [1] and in test [2] were 3.59 z-score and 1.46 z-score, respectively.

“CCGATTAACATCAGCGGAAATCCTGATGTTAATCGGGTCTTGATTCGCTTGACGCTGCTG”: the binding signal in test [1] is 1.26 z-score; in test [2], 1.07 z-score.

In the case of “CCGATTAACATCAGGACTTTACATGATGTTAATCGGGTCTTGATTCGCTTGACGCTGCTG”, the figures for the binding signal in test [1] and in test [2] were 6.1 z-score and 1.25 z-score, respectively.

On to “CCGATTAACATCACGTACTTTCCTGATGTTAATCGGGTCTTGATTCGCTTGACGCTGCTG”, for which the binding signal in test [1] was found to be 4.78 z-score; in test [2], 2.39 z-score.

As to “CCGATTAACATCACAGAATTTCCTGATGTTAATCGGGTCTTGATTCGCTTGACGCTGCTG”, the binding signal in test [1] worked out at 1.09 z-score; in test [2] it was 1.36 z-score.

Turning to “CCGATTAACATCACGTAAAACCCTGATGTTAATCGGGTCTTGATTCGCTTGACGCTGCTG”, the binding signal was 3.01 z-score in test [1] and 2.12 z-score in test [2].

For the sequence “CCGATTAACATCAAAAAACTTCCTGATGTTAATCGGGTCTTGATTCGCTTGACGCTGCTG”, the binding signal in test [1] was found to be 1.56 z-score; in test [2], 1.4 z-score.

“CCGATTAACATCACAAAATTTCCTGATGTTAATCGGGTCTTGATTCGCTTGACGCTGCTG”: the binding signal in test [1] worked out at 1.74 z-score; in test [2], 1.72 z-score.

The values above are taken from PMC5700166.
